In assay [1] the target is alpha-glucosidase (Oryza sativa, rice) (UniProt Q653V4). Nature of the assay: Counterscreen for Glucocerebrosidase Inhibitors: qHTS Assay for Rice alpha-Glucosidase at pH 5.0 (AID 997).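 Further: 0% = full activity with enzyme and -100% = basal without enzyme.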 The procedure, abridged: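 Rice alpha-glucosidase (4 nM final) with 400 uM 4-methylumbelliferyl-alpha-D-glucopyranoside in citrate buffer pH 5.0, 20 min at room temperature, stopped at pH 10; fluorescence 365/440 nm, compounds 0.7 nM–77 uM, AC50 from Hill fits.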
In general terms: Counterscreens check selectivity or assay interference.

Assay [2] has as its target Alpha-galactosidase (Coffea arabica) (UniProt Q42656). Put plainly: Counterscreen for Glucocerebrosidase Inhibitors: qHTS Assay for Coffee Bean alpha-Galactosidase at pH 5.9 (AID 998).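 Further: plate controls were uninhibited enzyme for no effect and no-enzyme basal signal for full effect.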 The gist of the method: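 Green coffee bean enzyme (2 nM) with 4-methylumbelliferyl alpha-D-galactopyranoside (80 uM) in 50 mM citric acid, 0.005% Tween-20, pH 5.9, 20 min at room temperature; compounds 0.7 nM–77 uM. Stopped at pH 10, fluorescence Ex365/Em440; Hill-fit AC50.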

Assay [3] in a line: Validation of Assay for Modulators of Lamin A Splicing (AID 1459; active means well fitted curve in the direction sought with a large enough effect in the signal ratio; the % refers to the signal ratio;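 further: cells exposed to compound for two days before reading; 0% is about no effect; ratio rise marks activators and ratio drop marks inhibitors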). The gist of the method: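 S3 HeLa cells stably expressing a lamin A-EGFP splicing minigene and DsRed2 were seeded at 600 cells/well in Opti-MEM with 2% FBS, pin-dosed, and incubated 48 hrs at 37 °C, 5% CO2. Laser-scanning cytometry (488 nm) gave GFP/RFP total intensity ratio.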
Assay [4] in a line: qHTS Assay for Lipid Storage Modulators (AID 1519; calls by dose curve; on activity change, negative = inhibition: on the % scale 0 is the no-effect control and ±100 the full control effect). To be noted: Drosophila S3 cells, BODIPY lipid droplet/cell ratio, laser cytometry, cells loaded with oleic acid. The gist of the method:
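Cells seeded at 5,000 per well were treated with compounds over a concentration series and loaded with oleic acid (400 uM, as added). Lipid droplet fluorescence (488 nm excitation, 500-530 nm channel) was read by laser-scanning cytometry and normalized to 20 uM Triacsin C.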
On the technique in general: qHTS replaces the single test concentration by a dilution series.

Assay [5] can be described thus: qHTS for differential inhibitors of proliferation of Plasmodium falciparum line 7G8 (AID 1815).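 Further: parasite growth measured after three days of incubation.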 Further: potency means the concentration at half of the fitted maximal effect.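 On activity change, negative = inhibition: plate controls were vehicle wells for no effect and reference inhibitor wells for full effect.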
The nature of assay [6]: qHTS for differential inhibitors of proliferation of Plasmodium falciparum line GB4 (AID 1816).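 Further: parasite growth measured after 72 h incubation.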 Further: potency means the concentration at half of the fitted maximal effect.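 On activity change, negative = inhibition: 0% = vehicle DMSO and -100% = reference inhibitor.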 As to conditions: Potency: Plasmodium falciparum GB4 proliferation inhibition.
Assay [7] in a line: qHTS for differential inhibitors of proliferation of Plasmodium falciparum line Dd2 (AID 1882).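 Further: plate controls were DMSO vehicle for no effect and 0.29 µM artemisinin for full effect; nearly all actives have a fitted effect of over 65% in size.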 To be noted: Potency: Plasmodium falciparum Dd2 proliferation inhibition. The procedure, abridged:
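Dd2-infected erythrocytes (0.3% parasitemia, 2.5% hematocrit final) incubated with compound 72 h at 37 C, 5% CO2; lysed with saponin/Triton buffer containing SYBR Green I, incubated overnight in the dark, then read by fluorescence (485/535 nm). Normalized to 0.29 uM artemisinin and DMSO.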

The nature of assay [8]: qHTS for differential inhibitors of proliferation of Plasmodium falciparum line HB3 (AID 1886).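 Further: parasites grown with compound for 72 h before SYBR Green readout.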 Further: potency means the concentration at half of the fitted maximal effect.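 On activity change, negative = inhibition: plate controls were vehicle for no effect and reference inhibitor for full effect.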 As to conditions: Potency: Plasmodium falciparum HB3 proliferation inhibition.
The target in assay [9] is Ferritin light chain (Equus caballus) (UniProt P02791). Nature of the assay: qHTS Validation Assay for Identification of Novel General Anesthetics (AID 2323). Further: on the % scale 0 is the no-effect control and ±100 the full control effect. The procedure, abridged:
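Competitive displacement of profluorescent 1-aminoanthracene (1-AMA, 50% saturated solution in PBS) from 10 uM horse-spleen apoferritin. Compounds incubated 10 min at room temperature; fluorescence read at 380 nm excitation/535 nm emission, normalized to free 1-AMA and complex, fitted with four-parameter Hill equation.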

The target in assay [10] is ATP-dependent DNA helicase Q1 (Homo sapiens) (UniProt P46063). Put plainly: qHTS Validation Assay for Inhibitors of RecQ-Like Dna Helicase 1 (RECQ1) (AID 2353). Further: potency means the concentration at half of the fitted maximal effect.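 On activity change, negative = inhibition: plate controls were DMSO vehicle for no effect and enzyme-free control for full effect.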 The gist of the method: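 50 nM RECQ1T1 preincubated 15 min with compound in Tris pH 8.0 buffer with MgCl2, DTT, Tween-20 and 2.5 ug/ml poly(dI-dC); started with 200 nM TAMRA/BHQ-2 forked duplex and 2 mM ATP. Unwinding read as fluorescence (525/598 nm), two reads 2 h apart.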
ATP-dependent DNA helicase Q1 (Homo sapiens), sequence (P46063 whole entry, looked up): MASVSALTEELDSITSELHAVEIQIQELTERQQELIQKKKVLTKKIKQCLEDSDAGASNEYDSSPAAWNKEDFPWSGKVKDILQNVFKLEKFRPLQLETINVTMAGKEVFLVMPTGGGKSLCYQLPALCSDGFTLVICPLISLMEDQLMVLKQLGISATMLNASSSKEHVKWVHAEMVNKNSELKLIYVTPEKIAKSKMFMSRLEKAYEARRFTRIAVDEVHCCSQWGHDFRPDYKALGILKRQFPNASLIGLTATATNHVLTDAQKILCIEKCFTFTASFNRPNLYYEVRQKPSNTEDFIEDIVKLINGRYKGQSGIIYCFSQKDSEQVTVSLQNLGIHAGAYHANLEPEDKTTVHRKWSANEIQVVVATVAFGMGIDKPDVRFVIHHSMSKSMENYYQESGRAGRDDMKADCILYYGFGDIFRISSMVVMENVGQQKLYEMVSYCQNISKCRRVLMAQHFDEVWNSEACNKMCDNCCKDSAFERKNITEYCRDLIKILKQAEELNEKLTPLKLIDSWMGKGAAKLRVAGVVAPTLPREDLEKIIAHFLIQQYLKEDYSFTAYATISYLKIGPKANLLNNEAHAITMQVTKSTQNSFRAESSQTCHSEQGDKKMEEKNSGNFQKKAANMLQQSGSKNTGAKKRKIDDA

Assay [11] has as its target RecQ-like DNA helicase BLM (Homo sapiens) (UniProt P54132). Nature of the assay: qHTS Validation Assay for Inhibitors of Bloom's syndrome helicase (BLM) (AID 2364).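 Further: plate controls were DMSO vehicle for no effect and enzyme-free control for full effect.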 The gist of the method:
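50 nM BLM preincubated 15 min at room temperature with compound in pH 8.0 Tris buffer containing 2.5 ug/ml poly(dI-dC); started with 200 nM TAMRA/BHQ-2 forked duplex and 2 mM ATP (final). Unwinding read as TAMRA fluorescence increase, two reads 2 h apart.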

The nature of assay [12]: High Content Imaging Cell-Based qHTS for Inhibitors of the mTORC1 Signaling Pathway in MEF (Tsc2-/-, p53-/-) Cells (AID 2666).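 Further: percent of cells scored positive for phospho-rpS6 Ser235/236 immunostaining by imaging.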 As to conditions: at 38.3 µM (top of the series). The procedure, abridged:
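Phospho-rpS6 (Ser235/236) immunofluorescence, normalized and scored as % positive cells using rapamycin and DMSO controls, was read in empty-vector Tsc2-/-, p53-/- MEFs after 24 h compound exposure at 37 C; propidium iodide counted cells.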

Assay [13] can be described thus: Validation screen for inhibitors of Lassa infection (AID 463096; calls by dose curve; further: on the % scale 0 is the no-effect control and ±100 the full control effect).
Assay [14] is described as follows: Validation screen for small molecules that induce DNA re-replication in MCF 10A normal breast cells (AID 463097). Further: 0% is about no effect; nearly all actives have a fitted effect of over 60% in size. The procedure, abridged:
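Readout: Hoechst nuclear fluorescence intensity, 405 ex / 500-530 em, by scanning plate imager; re-replication scored as increase in nuclei with elevated DNA content. Cells exposed to compound 48 hr, 37 C, 5% CO2 beforehand.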

Assay [15] is described as follows: qHTS for differential inhibitors of proliferation of Plasmodium falciparum line 3D7 (AID 1876).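 Further: parasite growth measured after three days of culture; 0% = vehicle wells and -100% = reference inhibitor wells.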
A short description of assay [16]: qHTS for differential inhibitors of proliferation of Plasmodium falciparum line D10 (AID 1877).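 Further: parasites grown with compound for 72 h before DNA staining; plate controls were vehicle wells for no effect and reference inhibitor wells for full effect.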
Assay [17] can be described thus: qHTS for differential inhibitors of proliferation of Plasmodium falciparum line W2 (AID 1883).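 Further: parasites grown with compound for 72 h before lysis and staining.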 Further: potency means the concentration at half of the fitted maximal effect.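 On activity change, negative = inhibition: 0% = vehicle wells and -100% = control inhibitor wells.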 To be noted: Potency: Plasmodium falciparum W2 proliferation inhibition.
Assay [18] addresses Ubiquitin carboxyl-terminal hydrolase 2 (Homo sapiens) (UniProt O75604). Nature of the assay: qHTS Validation Assay for Inhibitors of Ubiquitin-specific Protease USP2a Using CHOP2 as the Reporter (AID 463106).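 Further: plate controls were DMSO for no effect and full inhibition by NEM for full effect.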 The gist of the method: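 USP2 core (10 nM final) was preincubated with compound 30 min at RT in pH 8.0 Tris/CaCl2/beta-ME/CHAPS buffer. Ub-CHOP2 and reporter substrate (25 nM final each) were then added, with fluorescence (Ex 485/Em 531) read after 60 min. Data were normalized to NEM full inhibition and fitted to concentration-response curves.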

Assay [19] can be described thus: qHTS Assay for Identification of Small Molecule Inducers of Hypoxia Response (AID 2120; active means well fitted curve in the direction sought with a large enough effect in the signal ratio, with a control signal flat, not every such curve was filed as active; the % refers to the signal ratio; further: 0% is about no effect). The procedure, abridged:
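ME-180 HRE-bla cells plated in Opti-MEM/0.5% dialyzed FBS, rested 4-5 h, then dosed with compound titrations by pin tool. After 17 h at 37 degrees C, CCF4 dye loaded 2.5 h at RT; 460/530 nm ratio gave %Activity and AC50.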

Assay [20] can be described thus: qHTS Assay for Modulators of Human Peripheral Myelin Protein 22 (PMP22) Expression/Activity (AID 1967; active means well fitted curve in the direction sought with a large enough effect in the signal ratio; the % refers to the signal ratio;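 further: 0% = untreated cells and 100% end not stated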). The gist of the method:
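MSC80 mouse Schwann cells stably carrying Pmp22 promoter–green click beetle luciferase plus EF-alpha–red luciferase control were dosed for 24h at 37 °C. Dual-colour luminescence was filter-overlap corrected; %Activity came from green/red ratio versus untreated cells.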

[21] abbreviates: measured here: cell count channel max response.
Setting [22] is: measured here: lipid channel max response.

Values joined by “and” are separate entries in the source; they are usually repeats but may differ in a detail not shown here. Identical values can stand only once. Results filed as inconclusive are left out. Active and inactive are the calls of the source. Unless noted, the call rests on the fitted dose curve; in most records, active means well fitted curve in the direction sought with a large enough effect; inconclusive means small, poorly fitted or top-dose-only effect, or another doubt; inactive means no such curve, though single readings can be large; an effect the other way counts as inactive or inconclusive.

Ferritin light chain (Equus caballus), sequence (P02791 2-175 limits assumed): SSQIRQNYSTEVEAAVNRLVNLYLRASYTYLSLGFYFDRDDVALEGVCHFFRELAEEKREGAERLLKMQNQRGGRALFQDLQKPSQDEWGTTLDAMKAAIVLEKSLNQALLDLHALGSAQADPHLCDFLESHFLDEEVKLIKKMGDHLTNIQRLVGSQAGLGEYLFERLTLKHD
Alpha-galactosidase (Coffea arabica), sequence (Q42656 whole entry, looked up): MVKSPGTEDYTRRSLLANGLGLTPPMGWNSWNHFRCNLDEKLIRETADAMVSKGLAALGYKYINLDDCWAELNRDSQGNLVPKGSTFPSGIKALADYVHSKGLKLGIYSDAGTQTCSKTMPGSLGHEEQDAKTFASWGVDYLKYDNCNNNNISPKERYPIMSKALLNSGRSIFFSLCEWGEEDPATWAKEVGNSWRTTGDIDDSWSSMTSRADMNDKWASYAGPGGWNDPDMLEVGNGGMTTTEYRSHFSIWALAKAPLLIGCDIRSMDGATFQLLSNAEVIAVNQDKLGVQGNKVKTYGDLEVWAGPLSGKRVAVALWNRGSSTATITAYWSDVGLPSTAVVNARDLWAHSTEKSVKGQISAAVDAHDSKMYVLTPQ
Ubiquitin carboxyl-terminal hydrolase 2 (Homo sapiens), sequence (O75604 whole entry, looked up): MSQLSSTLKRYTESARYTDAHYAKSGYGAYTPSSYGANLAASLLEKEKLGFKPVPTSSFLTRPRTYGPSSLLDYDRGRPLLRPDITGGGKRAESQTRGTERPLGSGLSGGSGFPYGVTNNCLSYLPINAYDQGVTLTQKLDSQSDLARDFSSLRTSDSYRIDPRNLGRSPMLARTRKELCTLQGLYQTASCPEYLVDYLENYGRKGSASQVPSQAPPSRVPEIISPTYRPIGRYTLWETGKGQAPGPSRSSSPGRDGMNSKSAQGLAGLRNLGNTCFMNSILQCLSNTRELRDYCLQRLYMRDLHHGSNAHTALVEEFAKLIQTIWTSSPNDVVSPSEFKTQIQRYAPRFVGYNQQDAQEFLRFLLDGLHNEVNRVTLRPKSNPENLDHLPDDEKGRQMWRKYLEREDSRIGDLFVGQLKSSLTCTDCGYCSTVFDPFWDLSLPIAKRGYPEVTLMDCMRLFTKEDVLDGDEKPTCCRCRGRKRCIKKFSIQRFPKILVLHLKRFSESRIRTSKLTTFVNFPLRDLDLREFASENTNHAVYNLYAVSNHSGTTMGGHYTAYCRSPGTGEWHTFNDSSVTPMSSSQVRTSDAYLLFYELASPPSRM
RecQ-like DNA helicase BLM (Homo sapiens), sequence (P54132 whole entry, looked up): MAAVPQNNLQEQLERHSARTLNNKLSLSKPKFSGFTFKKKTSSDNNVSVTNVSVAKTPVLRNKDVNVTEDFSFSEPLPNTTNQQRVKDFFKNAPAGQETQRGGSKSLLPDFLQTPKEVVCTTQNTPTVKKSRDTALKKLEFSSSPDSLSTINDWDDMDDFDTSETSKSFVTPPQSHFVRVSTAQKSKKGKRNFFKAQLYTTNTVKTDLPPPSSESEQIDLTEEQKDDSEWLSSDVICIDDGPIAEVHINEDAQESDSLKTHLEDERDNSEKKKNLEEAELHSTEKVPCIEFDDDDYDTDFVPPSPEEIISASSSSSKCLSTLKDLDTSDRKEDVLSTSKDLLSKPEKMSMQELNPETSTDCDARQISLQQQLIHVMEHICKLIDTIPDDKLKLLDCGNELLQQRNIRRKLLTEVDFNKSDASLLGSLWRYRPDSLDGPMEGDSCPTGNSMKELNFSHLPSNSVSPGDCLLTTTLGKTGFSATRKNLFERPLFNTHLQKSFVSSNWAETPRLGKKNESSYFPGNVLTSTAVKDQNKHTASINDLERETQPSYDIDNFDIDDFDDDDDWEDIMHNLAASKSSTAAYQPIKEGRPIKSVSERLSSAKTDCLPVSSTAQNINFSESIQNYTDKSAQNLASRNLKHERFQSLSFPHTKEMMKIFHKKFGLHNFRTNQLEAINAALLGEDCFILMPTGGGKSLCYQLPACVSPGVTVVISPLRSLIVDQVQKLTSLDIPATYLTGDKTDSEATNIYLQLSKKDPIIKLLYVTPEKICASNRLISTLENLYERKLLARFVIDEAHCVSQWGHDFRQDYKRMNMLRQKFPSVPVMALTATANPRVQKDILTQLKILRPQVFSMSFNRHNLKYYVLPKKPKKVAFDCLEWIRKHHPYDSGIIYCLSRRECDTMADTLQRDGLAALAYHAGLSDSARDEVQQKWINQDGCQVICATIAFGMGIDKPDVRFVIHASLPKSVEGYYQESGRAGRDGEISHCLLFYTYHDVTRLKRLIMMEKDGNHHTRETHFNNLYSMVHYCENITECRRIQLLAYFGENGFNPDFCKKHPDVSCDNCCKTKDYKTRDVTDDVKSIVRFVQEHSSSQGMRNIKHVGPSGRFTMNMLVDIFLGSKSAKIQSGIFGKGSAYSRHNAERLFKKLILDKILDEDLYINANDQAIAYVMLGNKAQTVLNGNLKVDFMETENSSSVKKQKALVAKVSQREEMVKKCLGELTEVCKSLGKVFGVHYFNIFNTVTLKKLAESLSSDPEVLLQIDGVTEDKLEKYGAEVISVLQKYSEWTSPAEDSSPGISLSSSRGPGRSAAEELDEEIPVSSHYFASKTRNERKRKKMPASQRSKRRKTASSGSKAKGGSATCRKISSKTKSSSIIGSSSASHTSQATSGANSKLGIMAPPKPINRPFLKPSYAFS

As to `CCCCC/C=C\C/C=C\C/C=C\C/C=C\CCCC(=O)NCC(=O)O`, the result in [1], in assay [2], in assay [3], in assay [9], in [11] and in [12] was inactive. In addition, the result in assay [13] and in assay [14] was inactive. In assay [4] (at 57.5 µM (top of the series)), the activity change, negative = inhibition is -0.69% (inactive). In addition, the max response amounted to 64.5% in assay [4] (setting [21]) and 63.6% in [4] (setting [22]). Also, the Potency was 14.1 µM (active) in assay [5], 14.1 µM (active) in assay [6], 14.1 µM (active) in assay [8] and 3.98 µM (active) in [10]. Besides, in [7], the Potency result was “inactive”.

Turning to `COc1cc(-c2ccc(=O)[nH]n2)ccc1OC(F)F`, the result in [2] and in assay [13] was inactive. For the same compound, the activity change, negative = inhibition in [4] (at 25.7 µM (top of the series)) is -2.55% (inactive). Further, the max response was -17.6% in assay [4] (setting [21]) and -17.5% in assay [4] (setting [22]).

On to `COc1ccc2c(c1)C13CCCC[C@@H]1C(C2)N(C)CC3` (stereo partly specified), for which the activity change, negative = inhibition in [4] (at 25.7 µM (top of the series)) was -0.828% (inactive). Besides, the max response was -8.06% in assay [4] (setting [21]) and -9.19% in assay [4] (setting [22]).

For `O=c1[nH]oc2c1CCNC2`, the outcome in assay [1], in assay [2], in [12], in assay [13] and in assay [18] was inactive. Besides, the activity change, negative = inhibition in [4] (at 25.7 µM (top of the series)) was -3.52% (inactive); in assay [4] (at 57.5 µM (top of the series)) it was -0.0762% (inactive) and 5.91% (inactive). Moreover, the max response in assay [4] (setting [21]) is -6.88% and 7.61% and 14.4%; in [4] (setting [22]) it was -10.1% and 10.3% and 21.9%. The Potency result in [5], in assay [6], in assay [15], in [16], in [7] and in [17] was “inactive” in each case. The Potency result in assay [8] and in assay [10] was “inactive” in each case.

On to `C[C@]12CCC(=O)C=C1CC[C@@H]1[C@@H]2CC[C@]2(C)C(=O)CC[C@@H]12`, for which the result in assay [1], in [2], in assay [3], in assay [9], in [13] and in assay [14] was inactive. For the same compound, the activity change, negative = inhibition in [4] (at 57.5 µM (top of the series)) is 0.917% (inactive). For the same compound, the max response in [4] (setting [21]) is 67.2%; in assay [4] (setting [22]), 68.1%. The Potency result in assay [15], in [7], in [8] and in [10] was “inactive” throughout.

As to `O=C(CCCN1CCC2(CC1)C(=O)NCN2c1ccccc1)c1ccc(F)cc1`, the outcome in assay [1], in assay [2], in assay [3], in assay [9], in assay [12] and in [18] was inactive. Besides, the activity change, negative = inhibition was -0.907% (inactive) in assay [4] (at 25.7 µM (top of the series)) and 7.99% (inactive) in assay [4] (at 57.5 µM (top of the series)). Further, the max response in [4] (setting [21]) was -5.72% and 5.19%; in assay [4] (setting [22]) it was -10.3% and 17.9%. The Potency entry in assay [10] is “inactive”.

On to `O=C(O)CCCc1ccc(N(CCCl)CCCl)cc1`, for which the compound was classed as inactive in [1], in [2], in assay [19], in [9], in assay [12] and in [13]. In addition, the call in [18] was inactive. Moreover, the activity change, negative = inhibition in assay [4] (at 25.7 µM (top of the series)) was 2.25% (inactive); in assay [4] (at 57.5 µM (top of the series)), 2.66% (inactive). Also, the max response is -7.28% and 5.28% in assay [4] (setting [21]); -5.54% and 10.7% in assay [4] (setting [22]). The Potency in assay [17] is 11.2 µM (active). In addition, the Potency result in assay [10] is “inactive”.

As to `CC(C)N(CCC(C(N)=O)(c1ccccc1)c1ccccn1)C(C)C` (stereo unspecified), the compound was called inactive in [3], in [20], in [9], in assay [11], in [12] and in assay [13]. Further, the outcome in [14] and in assay [18] was inactive. Besides, the activity change, negative = inhibition in [4] (at 57.5 µM (top of the series)) is 4.57% (inactive) and -1.93% (inactive) and 1.94% (inactive). The max response in assay [4] (setting [21]) is 23.6% and -10.4% and -17.4%; in assay [4] (setting [22]), 33.6% and -11% and -15.7%. The Potency entry in [5], in assay [15], in assay [16], in assay [7], in [8] and in assay [10] was “inactive” each time. Further, the Potency in assay [17] is 8.91 µM (active).

Values taken from PubChem BioAssay (NCATS).
